High-throughput results (PubChem)
Rows were chosen to be rich in hits. Some 2.3% of all compounds tested hit in one or more screens of this group.
GLP1R inv ag: acts as inverse agonist at human GLP-1 receptor; hit rate 1.6% among 410,000; Potency, µM (top dose mostly 38.3 µM), inactives show top-dose activity change, negative = inhibition, hits mostly inhibitors; P43220; HEK293 GLP-1R CRE-luciferase, luminescence, 24 h; GLP-1R form is constitutively active; further: on the % scale 0 is the no-effect control and ±100 the full control effect; nearly all actives have a fitted effect of over 55% in size
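Inverse agonism was detected as reduced cAMP-driven luciferase luminescence after 24 h compound treatment. The cells were HEK293 clones expressing constitutively active human GLP-1R with the reporter. Reporter-only and GPR119 cell lines served as counterscreen controls.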
GLP-1R agonist: agonists of human GLP-1 receptor. Potency, µM (highest dose often 45.6 µM), inactives show top-dose activation, actives largely listed as activators. hit rate 0.007% among 380,000. P43220. HEK293 GLP-1R CRE-luciferase, luminescence, 4-6 h; cells express a hypersensitive GLP-1R form; further: % of control where 0% means no effect
ALOX12 inh: ALOX12 (human) lipoxygenase inhibition; purified 12hLO, xylenol orange hydroperoxide absorbance; P18054; hit rate 1.1% among 580,000; AID 1671190; Potency, µM (highest dose often 108 µM), for the others: top-dose activity change, negative = inhibition, usual class: inhibitors; further: on the % scale 0 is the no-effect control and ±100 the full control effect
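Hydroperoxide product was detected by ferrous iron/xylenol orange as the 573 to 405 nm absorbance ratio. Arachidonic acid at 40 uM (final) was turned over for 30 min at room temperature by 150 nM human 12hLO, pH 7.0 Hepes buffer, after 15 min compound preincubation.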
PTHR1 ag: activates the human parathyroid hormone receptor PTHR1; Q03431; HEK293 GP2 PTHR1 cells, GloSensor cAMP luminescence, 1 h; Potency, µM (series often up to 115 µM), for inactives: at the highest dose activation, usual class: activators; hit rate 0.075% among 410,000; AID 743266; further: nearly all actives have a fitted effect of over 55% in size
Target sequence (Q03431 whole entry, looked up): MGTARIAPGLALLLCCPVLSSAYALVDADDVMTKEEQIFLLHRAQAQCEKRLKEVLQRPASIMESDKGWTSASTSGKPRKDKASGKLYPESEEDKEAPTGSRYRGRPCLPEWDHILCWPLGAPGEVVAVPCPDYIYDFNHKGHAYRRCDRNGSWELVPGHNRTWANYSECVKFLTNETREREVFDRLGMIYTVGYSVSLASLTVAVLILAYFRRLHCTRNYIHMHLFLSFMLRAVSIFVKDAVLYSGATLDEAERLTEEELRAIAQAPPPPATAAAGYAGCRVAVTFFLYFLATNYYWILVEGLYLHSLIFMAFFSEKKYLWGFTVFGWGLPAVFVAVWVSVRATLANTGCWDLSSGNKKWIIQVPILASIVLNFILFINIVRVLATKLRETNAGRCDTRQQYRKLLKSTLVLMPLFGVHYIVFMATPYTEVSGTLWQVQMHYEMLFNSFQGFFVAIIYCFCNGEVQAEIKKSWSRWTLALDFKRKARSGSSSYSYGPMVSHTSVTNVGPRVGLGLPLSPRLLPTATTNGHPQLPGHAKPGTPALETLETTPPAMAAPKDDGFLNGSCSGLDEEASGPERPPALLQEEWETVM
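HEK-293-derived GP2 cells expressing PTHR1 and a GloSensor cAMP reporter, 3,000/well, plated overnight, given luciferin plus IBMX (each 0.5 mM as added) for 1 h at 37 °C, then compound for 1 h at 37 °C. Luminescence was read after 15 min at room temperature.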
GLS inhibitor: inhibitors of human glutaminase (GLS) | AID 624170 | Potency, µM (doses to about 45.5 µM), for inactives: at the highest dose activity change, negative = inhibition, hits mostly inhibitors | GLS enzymatic activity, qHTS titration | hit rate 0.21% among 410,000 | O94925; further: on the % scale 0 is the no-effect control and ±100 the full control effect
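Assay buffer: 45 mM KH2PO4 pH 8.2, 0.02% Tween-20. hKGA acts on L-glutamine (1 mM solution added); product glutamate is reported by an oxidase/peroxidase Amplex Red coupling, with fluorescence taken at baseline and 30 min.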
GRP78 ERSR act: inducers of ER stress response in human glioma cells; U87-MG GRP78 promoter luciferase reporter, 16 h; Potency, µM, without a hit: at the highest dose activation, usual class: activators; hit rate 0.02% among 420,000; further: series mostly up to about 76 µM; % of control where 0% means no effect; nearly all actives have a fitted effect of over 35% in size
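ERSR induction read as luciferase luminescence (Bright-Glo, 10 min at room temperature) in stably transfected human U87-MG glioma cells exposed to compounds for 16 h, using GRP78 as sensor.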
Numbers without * were called inactive; i = inactive; ? = inconclusive; . = not tested or not shown; [ ] = another dose, or the depositor's remark. The call rests on the fitted dose curve; in most records, active means well fitted curve in the direction sought with a large enough effect; inconclusive means small, poorly fitted or top-dose-only effect, or another doubt; inactive means no such curve, though single readings can be large; an effect the other way counts as inactive or inconclusive. Potency means the concentration at half of the fitted maximal effect.

SMILES	GLP1R inv ag	GLP-1R agonist	ALOX12 inh	PTHR1 ag	GLS inhibitor	GRP78 ERSR act
O=C(NCc1ccccc1)C(c1cccc2ccccc12)n1c(=O)c(-c2ccco2)nc2ccccc21 (stereo unspecified)	?	.	?	-17.5%	.	.
O=C(c1ccc(=O)oc1)N1CCCc2ccccc21	-1.1%	-10.1%	?	i	15.8µM*	-6.7%
CC(NC(=O)c1ccc2c(c1)CCCC2)c1ccc(F)cc1F (stereo unspecified)	.	.	39.8µM*	.	.	.
CC(C)N(CC#CCC1(O)c2ccccc2-c2ccccc21)CCO	0.0%	-9.0%	7.94µM*	-6.0%[57.5 µM]	0.4%	-3.1%
CCOc1cc(N2CCOCC2)c(OCC)cc1NC(=O)CSc1ncccc1C(=O)O	20.0%	3.7%	11.2µM*	i	78.3%	-3.2%
CN(C)S(=O)(=O)Oc1ccsc1C(=O)Nc1ccc(Cl)c(Cl)c1	10µM*	-1.4%	-23.6%	-14.8%	-4.6%	-1.2%
CCc1ccc(NCc2cc(=O)n3[nH]c(-c4ccccc4)nc3n2)cc1	.	.	8.91µM*	.	.	.
CCOC(=O)C1(CCOc2ccccc2)CCN(Cc2ccc(OCC)c(CO)c2)CC1	11.2µM*	-1.4%	-18.2%	-40.9%	12.1%	-2.3%
O=C(CNc1cccc(OC(F)(F)F)c1)N1CCNC1=O	.	.	32.2%	.	.	.
N#C/C(=C\c1ccc(-c2ccc(Cl)cc2Cl)o1)c1nc2ccccc2[nH]1	.	.	11.2µM*	.	.	.
Clc1ccc(N/N=C/c2cccc(/C=N/Nc3ccc(Cl)c(Cl)c3)c2)cc1Cl	.	.	0.708µM*	.	.	.
CC1(C(=O)NCc2cccc(C(F)(F)F)c2)CCN1CCc1ccccc1 (stereo unspecified)	?	-4.0%	0.2%	-16.6%	1.2%	0.5%
O=C(NC(=S)Nc1ccccn1)c1cc(-c2ccccc2)nc2ccccc12	4.47µM*	-3.6%	-10.2%	-24.4%	14.6%	-1.2%
CCO[C@H]1OC(C(=O)NCc2ccccc2)=C[C@@H](c2ccc(C(F)(F)F)cc2)[C@@H]1CCCO	10µM*	-4.1%	1.3%	-19.4%	2.2%	-0.5%
CC(C)C(=O)NC(Nc1ccccc1F)C(Cl)(Cl)Cl (stereo unspecified)	0.0%	2.4%	18.4%	-18.7%[57.5 µM]	-5.7%	-3.2%
Cc1ccc(OCCOc2ccc(Cl)cc2/C=C(/C#N)c2ccccc2)cc1	.	.	-10.9%	.	.	.
c1ccc(CN2CCC[C@H]2c2nc(-c3ccnc(N4CCOCC4)c3)no2)cc1	.	.	34.5%[176 µM]	.	.	.
O=c1[nH]ncc(N2CCN(C(c3ccccc3)c3ccccc3)CC2)c1Cl	12.6µM*	-1.0%	-20.9%	i	11.9%	-2.1%
N#Cc1ccccc1CN1C(=O)S/C(=C/c2cccn2-c2ccc(C(=O)O)cc2)C1=O	?	-21.3%	-15.0%	-25.2%	-17.3%	-0.7%
COc1ccc(CN(C)C[C@@H]2OCCCC[C@H](C)Oc3ccc(NC(=O)Cc4ccccc4)cc3C(=O)N([C@@H](C)CO)C[C@@H]2C)cc1	?	1.7%	-23.1%	-15.6%	-1.1%	-6.1%
CC(C)C(=O)N1CCN(c2nc3c(s2)CC(C(=O)Nc2ccc(Cl)cc2)CC3)CC1 (stereo unspecified)	.	.	31.6µM*	.	.	.
Cc1ccc(NS(=O)(=O)c2c[nH]c3ccc([N+](=O)[O-])cc23)cc1	.	.	-22.1%	.	.	.
Fc1ccc(-c2nc3ccc(Br)cn3c2Cc2ccccc2)cc1	8.91µM*	16.6%	?	-10.9%	3.2%	0.1%
S=C(NCc1cccnc1)Nc1cc(Cl)cc(Cl)c1	10µM*	1.8%	0.0%	-22.0%	5.7%	8.2%
Cc1c(C)n(CCN(C)C)c2ncnc(NCc3ccccc3)c12	7.7%	9.0%	-13.4%	i	-1.9%	2.4%
SMILES	GLP1R inv ag	GLP-1R agonist	ALOX12 inh	PTHR1 ag	GLS inhibitor	GRP78 ERSR act
COc1cccc(CC(=O)Nc2cc(C(F)(F)F)ccc2N2CCCC2)c1	-21.1%	-6.6%	-13.6%	-82.5%	15.3%	-5.2%
COc1ccccc1C=NNC(=O)NN=Cc1ccccc1OC	?	21.6%	-20.4%	i	-1.6%	12.2%
COc1ccccc1-n1nnc(C(=O)OCc2cc(C)ccc2C)c1C	.	.	5.2%	.	.	.
COc1ccccc1CN1C(=O)c2ccncc2C1=O	4.3%	-5.1%	6.2%	i	-4.8%	-1.0%
COc1ccc2[nH]cc(CCNc3ccnc(-c4cccc(NS(C)(=O)=O)c4)n3)c2c1	.	.	39.8µM*	.	.	0.2%
CCOc1ccccc1NC(=O)CSc1nc2ccccc2nc1N1CCOCC1	10µM*	4.8%	-2.9%	-10.5%	1.7%	-1.4%
c1ccc(OCc2nn3c(CN4CCOCC4)nnc3s2)cc1	.	.	10µM*	.	.	.
O=C1ON=C(c2cccc([N+](=O)[O-])c2)/C1=C/c1ccc(O)cc1	23.4%	-0.2%	7.94µM*	i	?	-11.2%
CN(CC(=O)Nc1ccc(C#N)cc1)Cc1ccc(Cl)cc1	?	19.8%	?	-54.8%	3.0%	0.7%
CCCCOc1ccc(-c2csc(-c3nc(-c4ccc(F)cc4)cs3)n2)cc1	.	.	-26.1%	.	.	.
C/C(=N/NC(=S)NCc1ccccc1)c1ccc(Cl)c(Cl)c1	.	.	-24.3%	.	.	.
Cn1c(-c2ccc3c(c2)OCO3)cnc1NCc1cccc(O)c1	-19.8%	0.9%	11.2µM*	i	-27.6%	-0.6%
CCCC(=O)Nc1ccc(CNCc2c(C)cc(C)cc2C)cc1	.	.	10.7%	.	.	.
CCCCCCCCN1C(=O)[C@H](CC(=O)NCc2cccc(C(F)(F)F)c2)C[C@@]2(C(=O)OC)CCCCC=C12	10µM*	2.8%	-1.3%	-14.6%	-6.5%	.
CC(C)C1=NN(C(=O)c2ccccc2)C(O)(C(C)(C)C)C1 (stereo unspecified)	12.6µM*	-14.2%	-11.6%	i	2.1%	-2.2%
CCn1c(N2CCN(C(=O)C34CC5CC(CC(C5)C3)C4)CC2)nc2ccccc21	2µM*	0.6%	.	-75.6%[57.5 µM]	1.3%	-5.2%
Nc1nc(SCC(=O)NCc2ccc(Cl)cc2)n[nH]1	.	.	-4.7%	.	.	.
Cc1ccc(NC(=S)NCc2ccc(Cl)cc2)c(C)c1	?	-3.6%	35.5µM*	-33.3%	11.3%	6.3%
CC(C)(C)c1ccc(C(=O)Nc2cccnc2)cc1	?	-1.5%	4.4%	-14.4%	1.0%	-5.0%
O=C(NCCc1c[nH]c2ccccc12)c1ccccc1OC(F)F	.	.	-2.0%	.	.	.
COc1ccccc1CN1CCC(Cc2ccccc2)CC1	.	.	0.562µM*	.	.	.
O=C(NCc1ccccc1)/C(=C/c1ccc(OC(F)F)cc1)c1ccccc1	?	0.0%	-4.5%	-20.8%	5.6%	-6.4%
CC(=O)N1c2ccc(S(=O)(=O)N(C)CC(=O)NCCc3ccc(Cl)cc3)cc2CC1C (stereo unspecified)	.	.	4.6%	.	.	.
NCC1CCN(C2CCCCC2)CC1	.	.	-7.7%	.	.	.
Cn1c(SCc2coc(-c3cccs3)n2)nnc1-c1ccccc1F	.	.	-17.7%	.	.	.
CN1C(=O)/C(=C/c2cccc([N+](=O)[O-])c2)C(=O)N1c1ccccc1	?	-17.1%	39.8µM*	-6.1%	-13.4%	-0.5%
